Screening data as filed in PubChem.
An excerpt weighted towards active compounds, which were near 19% of everything screened.
HT1080 IDH1KD tx: toxicity to HT-1080 IDH1 knockdown cells (counter line) | Potency, µM (doses to about 46.1 µM), most hits filed as cytotoxic | HT-1080 IDH1 knockdown viability, ATP luminescence, 48 h | actives 2% (n = 360,000) | AID 686971
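CellTiter-Glo luminescence after 48 h compound exposure at 37 degrees C of IDH1-knockdown HT-1080 cells in 5% FBS RPMI. %Activity scaled between DMSO wells and cell-free media wells, with curves fitted and assigned curve classes.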
uPA surface inh: blocks generation of uPA at the cell surface | cell surface uPA generation assay, qHTS | Potency, µM (titrated, usually from 38.3 µM), hits mostly inhibitors | actives 0.31% (n = 330,000); active = well fitted inhibition curve with a large enough effect; inconclusive = small, poorly fitted or top-dose-only effect; inactive = no such curve, though single readings can be large or run the other way; tested in mouse RAW 264.7 cells; also: nearly all actives have a fitted effect of over 55% in size
TDP1 cell noCPT: qHTS for Inhibitors of human tyrosyl-DNA phosphodiesterase 1 (TDP1): qHTS in cells in absence of CPT | Potency, µM (top dose mostly 46.2 µM), hits mostly inhibitors | DT40 Tdp1-/- hTDP1 cells, no CPT, ATP luminescence, 48 h | actives 15% (n = 420,000); also: nearly all actives have a fitted effect of over 55% in size
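Growth kinetics read by CellTiter-Glo luminescence after ≥48 hr at 37 °C. Cells: DT40 Tdp1-/- stably carrying human TDP1, 400 per well, compound exposure in the absence of CPT (DMSO vehicle).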
IL-1B inflam inh: blocks inflammasome-driven IL-1 beta release | activity change, % at 57.5 µM | AID 743279 | actives 4.7% (n = 360,000) | THP-1 LPS/ATP IL-1B secretion, AlphaLISA, 16 h; hits give low values; in the data active = activity change below about -50%; inconclusive = mostly about -30% to -49%
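THP-1 cells pretreated 1 hr with compounds (up to 57.5 uM final), then stimulated with LPS (250 ng/mL final) plus ATP (1.25 mM final); secreted IL-1B measured by AlphaLISA after 16 hr, decreased signal indicating inhibition.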
TDP1 cell CPT: growth inhibition of DT40 Tdp1-/-;hTDP1 cells with camptothecin (screen for TDP1 inhibitors). chicken DT40 Tdp1-/-;hTDP1 cells + 20 nM CPT, ATP luminescence, 48 h. Potency, µM (doses to about 46.2 µM), usual class: inhibitors. actives 12% (n = 420,000). AID 686979; also: nearly all actives have a fitted effect of over 55% in size
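Chicken DT40 Tdp1-/- cells complemented with human TDP1, 400 cells/well, exposed to compounds plus 20 nM camptothecin for at least 48 h at 37 C; viability read as ATP content by CellTiter-Glo luminescence.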
HT1080-NT tox: kills 2HG-producing HT-1080-NT fibrosarcoma cells; HT-1080-NT fibrosarcoma viability, CellTiter-Glo ATP luminescence, 48 h; Potency, µM (doses to about 46.1 µM), most hits filed as cytotoxic; actives 1.6% (n = 360,000); AID 686970;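 also: NT is the 2HG producing partner of a matched IDH1 knockdown line; nearly all actives have a fitted effect of over 55% in size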
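Read-out is CellTiter-Glo luminescence after 10 minutes at room temperature, following 48 hours' compound treatment of HT-1080-NT cells (750 cells/well, RPMI, 5% FBS, 37 degrees C).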
Of the large screens only hits and unclear results are named; the others gave an inactive call. Unless noted, calls follow the shape of the dose curve; as a rule, active = well fitted curve in the direction sought with a large enough effect; inconclusive = small, poorly fitted or top-dose-only effect, or another doubt; inactive = no such curve, though single readings can be large; an effect the other way counts as inactive or inconclusive.

O=[N+]([O-])c1ccc(N2CCCCC2)cc1NCCOc1ccccc1	TDP1 cell noCPT 18.4µM, TDP1 cell CPT 29.1µM
CCC(C)(C)NC(=O)C(c1ccc(F)cc1)N(Cc1ccco1)C(=O)c1cnccn1 (stereo not drawn)	IL-1B inflam inh -83
O=C(OCC(=O)N1CCCCC1)c1cc(NS(=O)(=O)c2ccc(Cl)c([N+](=O)[O-])c2)ccc1O	TDP1 cell noCPT inconclusive, IL-1B inflam inh inconclusive
CCc1ccc(-n2nc(C)c3c(C)cc(=O)n(CC(=O)Nc4ccccc4C(=O)OC)c32)cc1	none (no result: HT1080 IDH1KD tx, uPA surface inh, IL-1B inflam inh, HT1080-NT tox)
Cc1cc2cc(C(c3nnnn3Cc3ccco3)N3CCc4ccccc4C3)c(=O)[nH]c2cc1C (stereo not drawn)	HT1080 IDH1KD tx inconclusive, TDP1 cell noCPT 23µM, IL-1B inflam inh -58, TDP1 cell CPT inconclusive, HT1080-NT tox inconclusive
CCC(NC(=O)c1cc(COc2ccc(Cl)cc2OC)on1)c1ccncc1 (stereo not drawn)	TDP1 cell noCPT inconclusive, TDP1 cell CPT inconclusive
Cn1nnnc1SCC(=O)NC1CCCc2ccccc21 (stereo not drawn)	none (no result: uPA surface inh)
COc1ccc(NC(=O)N(C)C[C@H]2OCc3cn(nn3)CCCC(=O)N([C@@H](C)CO)C[C@@H]2C)cc1	none (no result: uPA surface inh)
COc1ccc(C)cc1NC(=O)c1ccc2c(O)c(S(=O)(=O)c3ccccc3)c(=O)[nH]c2c1	none
Cc1cccc(NC(=S)N=Nc2c(O)n(CN3CCOCC3)c3ccccc23)c1C	uPA surface inh inconclusive, TDP1 cell noCPT 5.8µM, TDP1 cell CPT 5.8µM
O=C(CNC(=O)c1ccccc1)NCC(=O)OCC(=O)c1cccc2ccccc12	none (no result: HT1080 IDH1KD tx, uPA surface inh, IL-1B inflam inh, HT1080-NT tox)
CCCC(=O)NC(c1ccccc1OC)c1ccc2cccnc2c1O (stereo not drawn)	HT1080 IDH1KD tx inconclusive, TDP1 cell noCPT 4.1µM, TDP1 cell CPT 4.1µM, HT1080-NT tox inconclusive
C=C1C[C@H]2[C@@H]3CCc4cc(OC)ccc4[C@H]3CC[C@]12C	none
Cc1cccc2sc(N(CCN3CCOCC3)C(=O)CCS(=O)(=O)c3ccccc3)nc12	TDP1 cell noCPT 20.6µM, IL-1B inflam inh -98.0, TDP1 cell CPT 16.4µM
COC(=O)c1csc(C2OC(CO)C(O)C2O)n1 (stereo not drawn)	none (no result: uPA surface inh)
CCCC1(c2ccccc2)NC(=O)N(CC(=O)Nc2sc(-c3ccccc3)cc2C(=O)OCC)C1=O (stereo not drawn)	HT1080 IDH1KD tx 11.6µM, TDP1 cell noCPT inconclusive, TDP1 cell CPT inconclusive, HT1080-NT tox 16.4µM
COc1ccc(/C=N/n2cnc3c([nH]c4ccc(Br)cc43)c2=O)cc1CN1CCOCC1	TDP1 cell noCPT inconclusive, IL-1B inflam inh -88, TDP1 cell CPT 16µM
CCOC(=O)c1c(-c2ccc(-c3ccccc3)cc2)csc1NC(=O)CCN1CCOCC1	HT1080 IDH1KD tx inconclusive, TDP1 cell noCPT 15µM, IL-1B inflam inh -50, TDP1 cell CPT 18µM, HT1080-NT tox inconclusive
CCOc1cc(NC(=S)NCC2CCCO2)c(OCC)cc1NC(=O)c1ccccc1C (stereo not drawn)	TDP1 cell noCPT inconclusive, TDP1 cell CPT 29.1µM
COC(=O)N1CCC[C@@]2(CCN(Cc3nccs3)C2)C1	none (no result: HT1080 IDH1KD tx, uPA surface inh, IL-1B inflam inh, HT1080-NT tox)
CCN(CC(=O)NC(C)(C)C)Cc1nc2c(Br)cc(Br)cc2c(=O)[nH]1	HT1080 IDH1KD tx inconclusive, TDP1 cell noCPT inconclusive, IL-1B inflam inh -100.5, TDP1 cell CPT inconclusive
COCCNC(=O)CN1C(=O)/C(=C/c2ccccc2)Oc2ccc(C(C)(C)C)cc21	TDP1 cell noCPT inconclusive, IL-1B inflam inh -53, TDP1 cell CPT inconclusive
CN(Cc1cccnc1)Cc1cn(C)nc1-c1ccc(Oc2ccccc2)cc1	TDP1 cell noCPT 18µM, TDP1 cell CPT inconclusive
Cc1ccc(N=Nc2c(O)n(CN3CCOCC3)c3ccccc23)cc1	TDP1 cell noCPT inconclusive
CC1=NN(c2ccccc2)C(=O)C1N=Nc1cccc(O)c1 (stereo not drawn)	HT1080 IDH1KD tx inconclusive, TDP1 cell noCPT 16.4µM, TDP1 cell CPT 16.4µM, HT1080-NT tox inconclusive
CCc1ccc(Nc2ncnc3nc[nH]c23)cc1	none
CCCC1(c2ccccc2)NC(=O)N(CC(=O)c2[nH]c(C)c(C(=O)OCC)c2C)C1=O (stereo not drawn)	TDP1 cell noCPT 20.6µM, TDP1 cell CPT inconclusive, HT1080-NT tox inconclusive
Cc1ncoc1C(=O)NC1CCCc2c1cnn2-c1ccc(C(C)(C)C)cc1 (stereo not drawn)	HT1080 IDH1KD tx inconclusive, uPA surface inh inconclusive, TDP1 cell noCPT 7.3µM, TDP1 cell CPT 7.3µM, HT1080-NT tox inconclusive
Cc1onc(-c2ccccc2)c1C(=O)NNC(=S)NC(=O)c1ccc(Br)cc1	HT1080 IDH1KD tx inconclusive, TDP1 cell noCPT inconclusive, TDP1 cell CPT inconclusive, HT1080-NT tox inconclusive
Cn1c(=O)c2sccc2n2c(CCCC(=O)Nc3ccc(Oc4ccc(Cl)cc4)cc3)nnc12	TDP1 cell noCPT 18µM, TDP1 cell CPT inconclusive (no result: HT1080 IDH1KD tx, uPA surface inh, IL-1B inflam inh, HT1080-NT tox)
